The first assay addresses CTHRC1. Briefly: pooled miR-30 sensor sort-seq; sequence = guide strand. The note with it: shRNA.
For the sequence TAATTCAATGAACTCCATGAAC, the sensor-assay potency score (higher = more potent) was -1.24.

On to TAGAGCACTATTTGAACGCATC, for which the sensor-assay potency score (higher = more potent) is -1.21. Sequence TTTGTAAATGTACACTCCGCAA came in with a sensor-assay potency score (higher = more potent) of -1.33.

Sequence TTAGAGCACTATTTGAACGCAT showed a sensor-assay potency score (higher = more potent) of -0.079. Take ATGAACTCCATGAACACTGCTT: the sensor-assay potency score (higher = more potent) was determined as 0.166.

Consider TAAATTATAGCTTCAATGGGAA, for which the sensor-assay potency score (higher = more potent) is -0.0923. For the sequence ATAAATTATAGCTTCAATGGGA, the sensor-assay potency score (higher = more potent) turned out to be 0.0197.

For the sequence TTGAATGTGAAATACCAACGCT, the sensor-assay potency score (higher = more potent) is -0.453.

TAGCAACATCCACTAATCCAGC gave a sensor-assay potency score (higher = more potent) of -1.03. For the sequence TCTTTGTAAATGTACACTCCGC, the sensor-assay potency score (higher = more potent) was -0.893.

A further assay has as its target CTLA4. The description is as above. The note with it: shRNA.
TAGCAATTACATAAATCTGGGT came in with a sensor-assay potency score (higher = more potent) of -0.226. As for TTTTCTTTAGCAATTACATAAA, the sensor-assay potency score (higher = more potent) was -1.29. Still for that read-out and setting: in the case of TCATCTAGGAAGGTCAACTCAT it was -0.426; in that of TTACATAAATCTGGGTTCCGTT, -0.355. Still for that read-out and setting: as for TGGATCAATTACATAAATCTGG, the figure is -0.489; as for TTGCAGATGTAGAGTCCCGTGT, -0.673; as for TTCACTTGATTTCCACTGGAGG, -0.709. On the same count and under the same terms, in the case of TCAATTACATAAATCTGGGTTC it was -0.428; in that of TTCTTTAGCATTTTGCTCAAAG, -0.747. In turn, TTGGATAGTGAGGTTCACTTGA yielded a sensor-assay potency score (higher = more potent) of 0.333. Sequence TAAATCTGGGTTCCGTTGCCTA displayed a sensor-assay potency score (higher = more potent) of -0.995. Regarding TTTTCTTTAGCATTTTGCTCAA, the sensor-assay potency score (higher = more potent) is -0.539. Sequence TTTCTTTAGCATTTTGCTCAAA displayed a sensor-assay potency score (higher = more potent) of -0.998. The sequence TTTGCTCAAAGAAACAGCTGTG yielded a sensor-assay potency score (higher = more potent) of 0.483.

The record behind these values is the OligoGym collection.
Note: reference of the scale not given here.
